Screening results deposited in PubChem by several laboratories.
RecA splice inh: Mtb RecA intein splicing inhibition. P9WHJ3. cell-free RecA intein splicing, fluorescence. inhibition, % (no concentration beside the values). 290,000 compounds, 0.75% hits. AID 2221; in the data active means inhibition above about 30%;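 further: 0% = vehicle wells and 100% = reference inhibitor control wells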
BJeLR viability: kills HRASV12-expressing BJeLR cells; BJeLR (HRASV12) viability, CellTiter-Glo ATP luminescence, 48 h; inhibition, % (no concentration beside the values); 300,000 compounds, 0.17% hits; in the data active means inhibition above about 50%
GDH-TPI counter-1: counter-screen for M. tuberculosis FBA inhibitors: GDH-TPI coupled enzymes; AID 588335; 360,000 compounds, 1.2% hits; GDH-TPI coupled enzyme counterscreen, NADH absorbance; inhibition, % at 4.8 µM; in the data active means inhibition above about 30%;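 further: 0% = DMSO wells and 100% = wells lacking the enzyme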
PrPC TRFRET: inhibitors of human cell surface prion protein PrPC | P04156 | inhibition, % at 13.8 µM | AID 720596 | TR-FRET read-out | 370,000 compounds, 0.43% hits; in the data active means inhibition above about 24%; further: 0% = median of the test wells and 100% = reference compound wells
Mtb FBA inh: Mtb fructose-bisphosphate aldolase inhibition. P9WQA3. purified M. tuberculosis FBA, fluorescence read-out. inhibition, % at 1 µM. 360,000 compounds, 2.3% hits. AID 588726;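 further: 0% = vehicle and 100% = reference inhibitor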
Target sequence (P9WQA3 whole entry, looked up): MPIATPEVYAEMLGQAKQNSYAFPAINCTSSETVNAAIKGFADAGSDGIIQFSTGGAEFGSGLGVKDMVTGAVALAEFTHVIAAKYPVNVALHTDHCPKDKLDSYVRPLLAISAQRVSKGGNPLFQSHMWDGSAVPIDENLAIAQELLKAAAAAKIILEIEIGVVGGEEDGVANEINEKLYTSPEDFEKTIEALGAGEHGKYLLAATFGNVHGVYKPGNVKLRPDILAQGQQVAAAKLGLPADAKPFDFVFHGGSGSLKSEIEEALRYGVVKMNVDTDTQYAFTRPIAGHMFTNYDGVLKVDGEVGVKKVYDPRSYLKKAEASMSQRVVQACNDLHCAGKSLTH
Mtb FBA inh conf: Mtb FBA inhibition, confirmed | shares compounds with Mtb FBA inh | purified M. tuberculosis FBA, fluorescence read-out | inhibition, % at 1 µM | 5,600 compounds, 78% hits | AID 651616;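 further: 0% = vehicle wells and 100% = reference inhibitor wells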
GDH-TPI counter-2: inhibits GDH-TPI coupling enzymes, flagging Mtb FBA hits. shares compounds with Mtb FBA inh. GDH-TPI coupled enzyme counterscreen, fluorescence. inhibition, % at 1 µM. 5,600 compounds, 81% hits. AID 652141; in the data active means inhibition above about 10%
An asterisk follows results filed as active; i = inactive; nt = no result given; + = active, no number. Hits are enriched below; roughly 4.2% of the tested compounds scored in any of these assays. Unless noted, no stated cut-off is given here; in the data, active means inhibition above about 27%; inactive means the rest.

SMILES | RecA splice inh | BJeLR viability | GDH-TPI counter-1 | PrPC TRFRET | Mtb FBA inh | Mtb FBA inh conf | GDH-TPI counter-2
Cc1ccc2nc(-c3ccc(NC(=O)CSc4nnc(-c5cccc(Cl)c5)n4Cc4ccco4)cc3)sc2c1 | nt | nt | nt | 0 | nt | nt | nt
CC[C@@H]1C(c2cccc(Cl)c2)=NN(c2ccc(Br)cc2)[C@H]1C(=O)N1CCOC1=O | nt | nt | 15 | nt | 55* | 60* | 43*
O=C(COC(=O)c1ccccc1Cl)NCc1cccs1 | nt | nt | -8 | 4 | 3 | nt | nt
CC(C)C[C@H](NC1(C(=O)NC2CCCCC2)CCN(C(=O)OC(C)(C)C)CC1)C(=O)NCCc1c[nH]c2ccccc12 | nt | nt | nt | 0 | nt | nt | nt
CC(C)(C)c1cc(NC(=O)COC(=O)c2nccnc2N)n(-c2ccccc2)n1 | 2 | -7 | 8 | -1 | 87* | 47* | 36*
Cc1ccc(N=C2NC(=O)/C(=C/c3cccnc3)S2)cc1C | 2 | -11 | 8 | 3 | 0 | nt | nt
c1cc2ccn(CC3CC3)c2cc1-c1ccc2ccn(CC3CC3)c2c1 | nt | nt | nt | 0 | nt | nt | nt
CC(/C=C/c1ccc(O)cc1)=N/O | -5 | -5 | 12 | 4 | 67* | -3 | -3
CCCCc1c(-c2ccccc2OC)ncn1Cc1ccc(C(C)(C)C)cc1 | nt | nt | nt | 14 | nt | nt | nt
C=CCN1C(=O)c2n[nH]c(COC)c2C1c1ccc(C)cc1 (stereo unspecified) | nt | nt | nt | -2 | nt | nt | nt
O=C(c1ccc(Cl)c(S(=O)(=O)N2CCCCCC2)c1)N1CCCC(C(F)(F)F)C1 (stereo unspecified) | 5 | 1 | 1 | 5 | 45* | 65* | 46*
COC(=O)[C@@]12CCCCC3=C1N(CCC3)C(=O)[C@H]2CC(=O)NCCCCc1ccccc1 | nt | nt | nt | 3 | nt | nt | nt
O=C(Nc1ccc2oc(-c3cccnc3)nc2c1)c1ccco1 | -1 | -14 | 4 | 2 | 29* | -2 | -6
Cc1ccc2nc(-c3ccsc3)c(NC3CCCC3)n2c1 | 0 | -1 | 9 | -3 | 28* | 18 | 14*
CC(C)c1ccc(NC(=O)C2=CC=CN3CCS(=O)(=O)N=C23)cc1 | nt | nt | 12 | -13 | 3 | nt | nt
Cc1onc(-c2ccccc2Cl)c1C(=O)Nc1nnc(-c2ccc(Cl)cc2Cl)s1 | 7 | -4 | 21 | 0 | 62* | 68* | 57*
CC(=O)c1cccc(OCC(=O)c2cc(C)n(-c3cc(C)on3)c2C)c1 | 3 | -1 | 4 | 0 | 1 | nt | nt
CC(Oc1ccc2c3c(c(=O)oc2c1)CCCC3)C(=O)NC1CC(C)(C)NC(C)(C)C1 (stereo unspecified) | 0 | 4 | -5 | -3 | 64* | + | 182*
CCOC(=O)CNc1c(-c2ccc(Cl)cc2)nc2cnccn12 | -147 | 4 | 20 | -15 | 68* | 56* | 50*
Cc1cc(C(O)c2ncc(-c3cccc4ccccc34)[nH]2)ccc1F (stereo unspecified) | nt | nt | 3 | -1 | 40* | 56* | 41*
Cc1c(O)ccc2c(CN3CCOCC3)cc(=O)oc12 | -229 | -1 | 3 | 6 | 71* | 46* | 38*
Cc1ccc(S(=O)(=O)c2cc3c(=O)n4ccccc4nc3n(CC3CCCO3)c2=N)cc1C (stereo unspecified) | -78 | 0 | 12 | -12 | 37* | 92* | 63*
COC(=O)c1cc(Br)c(=O)n(-c2ccccn2)c1 | -5 | -6 | 4 | 7 | 2 | nt | nt
CCC(Oc1ccc2c(c1)C(=O)CC(C)(C)O2)C(=O)NCCN1CCCCCC1 (stereo unspecified) | -15 | 2 | 12 | -2 | 59* | -3 | -6
Cc1c(C)c2ccc(OCC(=O)N3C[C@H]4C[C@@H](C3)c3cccc(=O)n3C4)c(C)c2oc1=O | nt | 6 | 14 | 0 | 34* | 68* | 40*
SMILES | RecA splice inh | BJeLR viability | GDH-TPI counter-1 | PrPC TRFRET | Mtb FBA inh | Mtb FBA inh conf | GDH-TPI counter-2
CC(C)(C)C(=O)O[C@@H]1CCC[C@@]2(C(=O)N(Cc3ccccc3)c3ccccc32)[C@H]1NC(=O)CCc1ccccc1 | nt | nt | nt | 7 | nt | nt | nt
O=C(COC(=O)C12CC3CC(CC(Br)(C3)C1)C2)Nc1cccnc1Cl | 3 | -4 | 15 | -1 | 32* | 59* | 49*
CCc1c(C)nc2cc(-c3ccc(OC)cc3)[nH]n2c1=O | -1 | -3 | 11 | 5 | 35* | + | +
O=C(Nc1ccc(Cl)c(Cl)c1)c1cccc2c1-c1ccccc1C2=O | nt | nt | nt | 4 | nt | nt | nt
CC(COc1ccc(CC#N)cc1)CN1CCC(C(O)(c2ccccc2)c2ccccc2)CC1 (stereo unspecified) | nt | nt | nt | -10 | nt | nt | nt
COC(=O)c1cc(COc2ccc3c(c2)oc(=O)c2ccccc23)c(C)o1 | -3 | 13 | 6 | 2 | 32* | 107* | 81*
CC(=O)OC12CCCN(C1)/C(=C/c1cccc(N(C)C)c1)C2 (stereo unspecified) | nt | nt | nt | 2 | nt | nt | nt
NC(=O)c1nsc(C(=O)N(c2cccc(F)c2)C(C(=O)NCC2CCCO2)c2cccs2)c1N (stereo unspecified) | -3 | 0 | 7 | 11 | 34* | 86* | 76*
CCOC(=O)N1CCN(C(=O)C[C@H]2C[C@@]3(C(=O)OC)C(=C[C@H](C(C)C)O[C@@H]3C3CC3)N(CCC3=CCCCC3)C2=O)CC1 | nt | nt | nt | -1 | nt | nt | nt
CCc1c(C)c2ccc(OCC(=O)N(C)C)c(C)c2oc1=O | nt | 1 | 3 | -1 | 76* | + | +
CC(C)NC(=O)C1Cc2c(-c3ccc4c(c3)OCO4)ccnc2O1 (stereo unspecified) | nt | nt | 4 | 0 | 52* | 111* | 91*
COC(=O)[C@]1(C)N[C@H](c2ccc(-c3cccc(Cl)c3)c(OC)c2)[C@@H]2C(=O)N(C)C(=O)[C@@H]21 | nt | nt | 0 | -9 | 38* | 47* | 41*
COc1ccc(CC(=O)Nc2ccc(-c3cn4ccc(C)cc4n3)cc2)cc1 | -1 | 6 | 5 | 12 | 58* | 168* | 143*
COc1cc2c(cc1OC)CN(Cc1ccccc1)CC2 | -2 | 0 | 17 | -1 | 8 | nt | nt
Cc1cccc(S(=O)(=O)c2c(N)n(-c3ccccc3)c3nc4ccccc4nc23)c1 | -9 | -6 | 16 | 5 | 74* | 63* | 50*
Clc1ccc(/C=C/c2nc3ccccc3[nH]2)cc1 | 6 | 16 | 39* | 7 | 53* | + | 124*
C=CCc1cccc(C=Nc2cc(Br)ccc2O)c1O | 0 | 1 | -7 | 5 | -2 | nt | nt
CC(C)C(C#CC1CC1)N(Cc1ccc2c(c1)OCO2)C(N)=NC(=O)/C=C/c1ccccc1 (stereo unspecified) | nt | nt | nt | 2 | nt | nt | nt
CCOc1ccc(C2C(C#N)=C(N)Oc3nc[nH]c(=O)c32)cc1OC (stereo unspecified) | -4 | -6 | 3 | 2 | 2 | nt | nt
COc1ccc(-c2nc3c(c(=O)[nH]c(=O)n3Cc3ccccc3)n2Cc2ccccc2)cc1 | -1 | -5 | 5 | 2 | 3 | nt | nt
CCN1CCN(CC(=O)N2N=C(c3cccs3)CC2c2ccc(OC)c(OC)c2)C(=O)C1=O (stereo unspecified) | 1 | 5 | 6 | -17 | 7 | nt | nt
CC1=C(C(=O)Nc2ccccc2C(=O)NC2CCC(C)CC2)SCCO1 (stereo unspecified) | -1 | 2 | -4 | -1 | 37* | 20 | 17*
Nc1c(C(=O)Nc2ccccc2F)sc2nc(-c3ccco3)ccc12 | -23 | 7 | 32* | -8 | 40* | 50* | 43*
COc1ccc2cc3cc(C(=O)Nc4cc(OC)c(OC)c(OC)c4)oc3nc2c1 | -21 | 4 | 23 | -9 | 1 | nt | nt
Cc1cccc2[nH]c3c(N4CCN(C(=O)c5ccco5)CC4)ncnc3c12 | 2 | 0 | 17 | nt | 44* | 58* | 42*
O=C(NCCO)[C@H](Cc1ccccc1)NC1(C(=O)NCCc2c[nH]c3ccccc23)CCCCC1 | nt | nt | nt | -3 | nt | nt | nt
Cc1nc(N2CCN(C(=O)COc3ccccc3C)CC2)c2c3c(sc2n1)CCCC3 | nt | nt | nt | -7 | nt | nt | nt
